Targets with a hit are over-represented here; the source holds about 8,800 in all. About 0.5% of all pairs of compound and target were hits. Unmarked numbers belong to inactive results.
Columns and labels:
Experiment in all cases: log2 fold change, soluble protein after heating vs DMSO (PISA); higher = thermal stabilisation; K562 lysate, 10 uM; active = over 0.2 and 3.5 SD of the protein, either way, in both replicates (recomputed)
erlotinib = compound: C#Cc1cccc(Nc2ncnc3cc(OCCOC)c(OCCOC)cc23)c1 [erlotinib]
How it was run: (§1)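 A 30 min treatment with 10 μM compound was applied to crude K562 extract at 1 mg/mL protein in PBS pH 7.4 with 1 mM MgCl2. Heating for 3 min spanned 48°C-58°C, after which aliquots were pooled, adjusted to 0.5% NP-40 at 4°C and spun at 21,000xg for 90 min. TMTpro 16plex LC-MS/MS of the supernatant, with channel sums equalised, gave values recorded as log-two fold change in thermal stability against solvent controls, from duplicates.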

[1] = compound: C/C(=N\NC(=O)C1=CC(=CC=C1)S(=O)(=O)N2CCOCC2)/C3=C(C=CC(=C3)Cl)O
How it was run: as §1

[2] = compound: C1=CC(=CC=C1C2=NC3=C(N2)C=C(C=C3)C(=O)N)OC4=CC=C(C=C4)Cl
How it was run: as §1

[3] = compound: C1=CC2=C(C=CC(=C2)/C=C\3/C(=O)NC(=NCC4=CC=CS4)S3)N=C1
How it was run: as §1

[4] = compound: C1=CC2=NC=CN=C2C=C1/C=C/3\C(=O)NC(=O)S3
How it was run: as §1

[5] = compound: C1=CC=C(C=C1)C2=NC(=C(N2)C3=CC=NC=C3)C4=CC(=C(C=C4)Cl)O
How it was run: as §1

[6] = compound: C1=CC=C2C(=C1)C3=NNC4=CC=CC(=C43)C2=O
How it was run: as §1

[7] = compound: C1CCN(C1)C(=O)NC2=CC=CC(=C2)NC3=NC=C(C(=N3)NCCC4=CN=CN4)Br
How it was run: as §1

[8] = compound: C1CN(CCC1(CC2=CC=C(C=C2)Cl)N)C3=NC=NC4=C3C=CN4
How it was run: as §1

IRAK-1-4 Inhibitor I = compound: C1COCCN1CCN2C3=CC=CC=C3N=C2NC(=O)C4=CC(=CC=C4)[N+](=O)[O-] [IRAK-1-4 Inhibitor I]
How it was run: as §1

ibrutinib = compound: C=CC(=O)N1CCC[C@@H](n2nc(-c3ccc(Oc4ccccc4)cc3)c3c(N)ncnc32)C1 [ibrutinib]
How it was run: as §1

[9] = compound: CC(=O)c1cnc2ccc(-c3cc(Cl)c(O)c(Cl)c3)nc2c1N[C@H]1CC[C@H](CN(C)C)CC1
How it was run: as §1

ralimetinib = compound: CC(C)(C)Cn1c(N)nc2ccc(-c3[nH]c(C(C)(C)C)nc3-c3ccc(F)cc3)nc21 [ralimetinib]
How it was run: as §1

[10] = compound: CC(C)(O)CC(=O)NCCn1ccc2ncnc(Nc3ccc(Oc4cccc(C(F)(F)F)c4)c(Cl)c3)c21
How it was run: as §1

[11] = compound: CC(C)C1=C2N=C(C=C(N2N=C1)NCC3=CC=CC=C3)NCCCCCCN
How it was run: as §1

[12] = compound: CC1=C(C(CC(=O)N1)C2=CC=C(C=C2)C(F)(F)F)C(=O)NC3=C(C=C4C(=C3)C=NN4)F
How it was run: as §1

[13] = compound: CC1=C(C2=C(C=C1)C(=O)C3=CC=CC=C3N2CCCN)C
How it was run: as §1

[14] = compound: CC1=C(C=C(C=C1)NC(=O)C2=CC(=CC=C2)C(C)(C)C#N)NC3=CC4=C(C=C3)N=CN(C4=O)C
How it was run: as §1

[15] = compound: CC1=C(C=C(C=C1)NC(=O)C2=CC(=CC=C2)N(C)C)NC(=O)C3=CC=C(C=C3)O
How it was run: as §1

[16] = compound: CC1=CC=C(C=C1)SC2=C3C=C(SC3=CN=C2)C(=O)N
How it was run: as §1

Sequence of UniProt Q9C0B7 (Q9C0B7 whole entry, looked up): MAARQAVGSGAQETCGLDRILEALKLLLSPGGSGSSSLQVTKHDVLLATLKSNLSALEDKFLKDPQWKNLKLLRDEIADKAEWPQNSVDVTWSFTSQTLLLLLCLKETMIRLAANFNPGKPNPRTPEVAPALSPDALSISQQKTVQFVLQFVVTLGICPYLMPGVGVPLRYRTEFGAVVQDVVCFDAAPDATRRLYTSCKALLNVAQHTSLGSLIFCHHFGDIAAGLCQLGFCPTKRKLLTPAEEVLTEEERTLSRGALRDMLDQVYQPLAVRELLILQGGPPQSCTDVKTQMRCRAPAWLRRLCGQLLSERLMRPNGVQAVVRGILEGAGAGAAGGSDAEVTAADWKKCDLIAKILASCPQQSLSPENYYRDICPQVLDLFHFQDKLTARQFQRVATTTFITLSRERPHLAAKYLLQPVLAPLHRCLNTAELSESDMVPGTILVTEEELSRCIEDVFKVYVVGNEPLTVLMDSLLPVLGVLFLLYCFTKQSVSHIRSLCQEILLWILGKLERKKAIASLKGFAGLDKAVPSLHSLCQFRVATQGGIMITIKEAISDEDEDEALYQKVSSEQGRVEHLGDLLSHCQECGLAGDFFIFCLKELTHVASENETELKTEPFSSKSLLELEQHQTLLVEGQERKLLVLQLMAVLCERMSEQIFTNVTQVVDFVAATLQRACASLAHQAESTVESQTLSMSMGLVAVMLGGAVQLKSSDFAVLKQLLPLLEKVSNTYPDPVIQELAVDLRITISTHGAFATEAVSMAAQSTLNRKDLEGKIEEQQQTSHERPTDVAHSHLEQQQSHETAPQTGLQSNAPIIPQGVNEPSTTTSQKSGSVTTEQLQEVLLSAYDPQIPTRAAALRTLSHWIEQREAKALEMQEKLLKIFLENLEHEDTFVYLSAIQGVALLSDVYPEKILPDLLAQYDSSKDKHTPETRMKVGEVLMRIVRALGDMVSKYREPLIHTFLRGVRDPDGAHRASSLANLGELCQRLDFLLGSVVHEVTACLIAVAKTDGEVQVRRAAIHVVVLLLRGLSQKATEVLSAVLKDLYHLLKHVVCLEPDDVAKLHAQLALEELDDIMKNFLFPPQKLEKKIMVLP
Sequence of UniProt O95149 (O95149 whole entry, looked up): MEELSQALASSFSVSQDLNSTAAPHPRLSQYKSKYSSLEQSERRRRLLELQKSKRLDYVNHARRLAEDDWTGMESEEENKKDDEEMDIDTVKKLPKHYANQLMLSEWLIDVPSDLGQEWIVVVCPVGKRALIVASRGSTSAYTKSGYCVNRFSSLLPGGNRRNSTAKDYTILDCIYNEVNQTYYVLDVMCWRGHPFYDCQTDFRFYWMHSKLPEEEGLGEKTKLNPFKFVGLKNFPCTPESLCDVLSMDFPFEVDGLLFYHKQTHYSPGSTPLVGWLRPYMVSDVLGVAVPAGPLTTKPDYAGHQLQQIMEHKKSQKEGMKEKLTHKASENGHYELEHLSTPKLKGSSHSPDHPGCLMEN
Sequence of UniProt Q8TCT8 (Q8TCT8 whole entry, looked up): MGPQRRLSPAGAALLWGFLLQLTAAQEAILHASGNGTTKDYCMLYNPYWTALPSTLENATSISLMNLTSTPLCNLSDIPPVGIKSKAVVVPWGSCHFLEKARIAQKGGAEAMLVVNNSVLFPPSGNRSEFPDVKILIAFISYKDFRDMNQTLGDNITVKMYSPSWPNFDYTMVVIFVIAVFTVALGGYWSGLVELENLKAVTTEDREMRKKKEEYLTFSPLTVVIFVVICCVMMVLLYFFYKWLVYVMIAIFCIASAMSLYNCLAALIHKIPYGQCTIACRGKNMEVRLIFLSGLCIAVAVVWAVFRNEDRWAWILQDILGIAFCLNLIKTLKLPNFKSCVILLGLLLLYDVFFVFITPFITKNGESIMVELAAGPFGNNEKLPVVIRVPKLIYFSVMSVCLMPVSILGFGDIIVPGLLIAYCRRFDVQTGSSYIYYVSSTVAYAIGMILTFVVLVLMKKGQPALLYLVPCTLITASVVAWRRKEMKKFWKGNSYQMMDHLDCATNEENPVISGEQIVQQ
Sequence of UniProt Q6PML9 (Q6PML9 whole entry, looked up): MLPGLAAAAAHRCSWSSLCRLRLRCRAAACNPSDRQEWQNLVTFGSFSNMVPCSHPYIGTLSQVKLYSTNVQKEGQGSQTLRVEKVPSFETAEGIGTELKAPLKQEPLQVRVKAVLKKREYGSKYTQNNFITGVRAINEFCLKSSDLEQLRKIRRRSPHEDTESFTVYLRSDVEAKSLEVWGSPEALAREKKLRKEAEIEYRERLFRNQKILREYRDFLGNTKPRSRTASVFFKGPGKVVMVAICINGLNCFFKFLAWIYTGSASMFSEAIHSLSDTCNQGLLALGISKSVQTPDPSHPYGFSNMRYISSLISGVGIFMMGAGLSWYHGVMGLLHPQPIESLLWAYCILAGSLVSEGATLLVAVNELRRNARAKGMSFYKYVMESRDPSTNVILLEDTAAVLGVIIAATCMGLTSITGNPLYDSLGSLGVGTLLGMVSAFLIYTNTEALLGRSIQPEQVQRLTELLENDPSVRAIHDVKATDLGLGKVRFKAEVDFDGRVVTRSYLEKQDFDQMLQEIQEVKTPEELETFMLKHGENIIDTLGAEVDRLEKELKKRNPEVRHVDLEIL
Sequence of UniProt P35711 (P35711 whole entry, looked up): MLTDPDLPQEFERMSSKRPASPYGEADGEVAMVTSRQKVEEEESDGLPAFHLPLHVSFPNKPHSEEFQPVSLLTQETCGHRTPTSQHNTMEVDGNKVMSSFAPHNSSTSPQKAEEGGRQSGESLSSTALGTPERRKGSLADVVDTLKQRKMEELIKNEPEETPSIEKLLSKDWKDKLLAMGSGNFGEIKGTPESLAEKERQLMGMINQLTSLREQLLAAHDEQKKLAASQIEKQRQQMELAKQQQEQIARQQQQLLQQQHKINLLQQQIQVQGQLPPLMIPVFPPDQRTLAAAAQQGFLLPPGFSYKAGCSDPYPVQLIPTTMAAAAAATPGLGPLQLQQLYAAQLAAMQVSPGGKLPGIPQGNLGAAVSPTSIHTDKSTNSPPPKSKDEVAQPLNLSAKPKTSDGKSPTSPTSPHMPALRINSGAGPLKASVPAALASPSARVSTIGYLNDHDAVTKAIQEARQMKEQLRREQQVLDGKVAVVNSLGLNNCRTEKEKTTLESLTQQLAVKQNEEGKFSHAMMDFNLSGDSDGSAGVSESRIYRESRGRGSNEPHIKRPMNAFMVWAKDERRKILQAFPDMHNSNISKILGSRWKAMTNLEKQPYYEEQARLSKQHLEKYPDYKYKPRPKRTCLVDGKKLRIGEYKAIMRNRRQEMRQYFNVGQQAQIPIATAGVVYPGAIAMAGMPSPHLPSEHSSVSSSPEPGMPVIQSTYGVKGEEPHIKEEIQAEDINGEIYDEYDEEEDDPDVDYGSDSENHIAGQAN
Sequence of UniProt O60225 (O60225 whole entry, looked up): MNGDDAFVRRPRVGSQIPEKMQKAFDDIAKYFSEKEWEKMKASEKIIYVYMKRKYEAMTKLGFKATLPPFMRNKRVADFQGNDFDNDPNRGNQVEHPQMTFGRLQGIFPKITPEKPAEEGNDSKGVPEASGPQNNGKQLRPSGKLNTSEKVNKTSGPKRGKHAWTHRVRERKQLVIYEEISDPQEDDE
Sequence of UniProt Q86XK3 (Q86XK3 whole entry, looked up): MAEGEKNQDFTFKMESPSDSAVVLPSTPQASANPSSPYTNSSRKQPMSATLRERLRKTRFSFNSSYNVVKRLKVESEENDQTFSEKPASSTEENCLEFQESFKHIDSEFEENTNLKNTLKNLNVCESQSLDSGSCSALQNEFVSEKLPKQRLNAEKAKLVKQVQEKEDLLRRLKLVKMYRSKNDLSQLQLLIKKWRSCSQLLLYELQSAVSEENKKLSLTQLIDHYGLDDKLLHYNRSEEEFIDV
Sequence of UniProt Q96R06 (Q96R06 whole entry, looked up): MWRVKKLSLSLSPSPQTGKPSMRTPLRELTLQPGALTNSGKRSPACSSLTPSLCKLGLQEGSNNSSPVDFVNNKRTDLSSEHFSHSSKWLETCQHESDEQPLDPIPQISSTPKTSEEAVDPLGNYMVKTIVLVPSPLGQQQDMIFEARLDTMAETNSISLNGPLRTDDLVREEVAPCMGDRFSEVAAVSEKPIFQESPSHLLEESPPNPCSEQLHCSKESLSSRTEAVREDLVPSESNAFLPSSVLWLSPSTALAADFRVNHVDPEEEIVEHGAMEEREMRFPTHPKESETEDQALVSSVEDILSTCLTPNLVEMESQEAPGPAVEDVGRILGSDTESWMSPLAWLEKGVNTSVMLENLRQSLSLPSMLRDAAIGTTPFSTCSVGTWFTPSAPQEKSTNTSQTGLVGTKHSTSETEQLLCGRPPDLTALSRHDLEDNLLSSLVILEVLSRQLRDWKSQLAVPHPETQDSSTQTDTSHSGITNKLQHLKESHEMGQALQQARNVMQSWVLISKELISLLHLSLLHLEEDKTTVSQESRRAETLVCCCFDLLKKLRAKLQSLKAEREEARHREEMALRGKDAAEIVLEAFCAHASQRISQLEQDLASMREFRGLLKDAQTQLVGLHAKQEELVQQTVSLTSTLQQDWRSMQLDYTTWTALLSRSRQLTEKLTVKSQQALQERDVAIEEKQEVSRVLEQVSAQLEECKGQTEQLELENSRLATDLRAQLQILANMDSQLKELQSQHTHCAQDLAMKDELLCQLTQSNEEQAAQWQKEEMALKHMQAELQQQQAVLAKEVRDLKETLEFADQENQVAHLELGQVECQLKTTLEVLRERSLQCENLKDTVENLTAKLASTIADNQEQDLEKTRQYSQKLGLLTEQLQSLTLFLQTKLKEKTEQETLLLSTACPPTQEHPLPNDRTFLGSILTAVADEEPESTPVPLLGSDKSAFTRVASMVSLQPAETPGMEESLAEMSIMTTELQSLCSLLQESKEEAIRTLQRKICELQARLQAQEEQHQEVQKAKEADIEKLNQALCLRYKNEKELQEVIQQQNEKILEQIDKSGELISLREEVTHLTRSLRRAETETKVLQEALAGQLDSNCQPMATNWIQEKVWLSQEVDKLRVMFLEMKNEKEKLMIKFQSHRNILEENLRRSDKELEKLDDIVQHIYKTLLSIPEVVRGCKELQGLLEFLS

Row | Target | log2 fold change (erlotinib) | log2 fold change [1] | log2 fold change [2] | log2 fold change [3] | log2 fold change [4] | log2 fold change [5] | log2 fold change [6] | log2 fold change [7] | log2 fold change [8] | log2 fold change (IRAK-1-4 Inhibitor I) | log2 fold change (ibrutinib) | log2 fold change [9] | log2 fold change (ralimetinib) | log2 fold change [10] | log2 fold change [11] | log2 fold change [12] | log2 fold change [13] | log2 fold change [14] | log2 fold change [15] | log2 fold change [16]
1 | SLC30A9 (UniProt Q6PML9) | -0.023 | 0.039 | -0.17 | -0.079 | 0.017 | -0.012 | -0.023 | -0.056 | 0.1 | -0.005 | 0.061 | 0.002 | -0.03 | 0.064 | 0.021 | -0.033 | 0.008 | 0.017 | -0.213 | -0.009
2 | SSX5 isoform 2 (UniProt O60225) | -0.302 | 0.12 | -0.142 | 0.195 | -0.125 | 0.043 | -0.027 | 0.23 | -0.219 | 0.007 | -0.081 | 0.028 | 0 | 0.032 | -0.261 | -0.089 |  |  | -0.018 | -0.003
3 | SOX5 (UniProt P35711) | -0.169 | 0.08 | 0.025 | 0.38 (active) | 0.131 | 0.059 | -0.239 | 0.028 | 0.154 | 0.044 | -0.064 | 0.14 | -0.049 | 0.02 | 0.091 |  | 0.053 | 0.036 | 0.088 | -0.105
4 | TANGO6 (UniProt Q9C0B7) | 0.045 | -0.04 | 0.012 | -0.011 | 0.009 | -0.049 | -0.048 | 0.007 | 0.023 | 0.048 | -0.056 | 0.039 | 0.023 | 0.02 | -0.067 | -0.028 | -0.017 | -0.013 | -0.02 | -0.011
5 | SPAG5 (UniProt Q96R06) | 0.013 | 0.012 | -0.054 | 0.003 | -0.008 | 0.014 | 0.018 | -0.009 | -0.011 | 0 | -0.005 | 0.039 | -0.001 | 0.017 | -0.013 | 0.03 | -0.024 | -0.024 | 0.008 | -0.005
6 | SNUPN (UniProt O95149) | -0.048 | -0.116 | 0.3 | 0.024 | 0.035 | 0.069 | 0.009 | 0.02 | -0.039 | -0.001 | -0.072 | 0.001 | -0.008 | -0.068 | -0.116 | -0.065 |  | 0.001 | -0.036 | 0.027
7 | SPPL2A (UniProt Q8TCT8) | 0.005 | -0.007 | 0.118 | -0.104 | -0.011 | -0.07 | -0.141 | -0.082 | -0.644 (active) | 0.014 | -0.081 | 0.154 | -0.152 | -0.219 | 0.004 |  |  | 0.138 | 0.091 | -0.008
8 | SFR1 isoform 2 (UniProt Q86XK3) | -0.009 | -0.019 | 0.067 | 0.015 | -0.051 | 0.018 | 0.025 | 0.04 | 0.01 | 0.001 | 0.023 | -0.006 | 0.003 | -0.012 | -0.005 | -0.006 | 0.041 | 0.026 | 0.06 | 0.016
